# Source: the supplement of paper PMC6555819
# Test system: PPARg:RXRa IVT, anti-PPARg (NR concentration 270 nM, RXRa partner concentration 90 nM)
# Experiment: PBM binding z-score (relative to random genomic background probes); higher = stronger binding; sequences stand for … in GC…GCGATTGACAGCGTAGAATGAAGG
# Outline: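 Binding z-scores were set against random background probes. The data came from custom Agilent 4×180K protein-binding microarrays carrying double-stranded probes with 34-nt variable regions, incubated 1 h with ligand-free nuclear receptor dimers. Partner-specific antibodies detected binding, and scanned fluorescence was regression-normalized.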
row,Sequence,PBM binding z-score
1,TCGACTAGGTTACGGGGGCATTCAGGGATGAAGA,6.51
2,CTATGTAGGTTAAGGGGGACATTCAGTTTGAAAG,7.62
3,CCGAGTAGGTTAGGAGGGGGCATTCAGTGCGAAT,4.36
4,CTGTGTAGGTTAAGGGGGTCATTCAGTTTGAAAG,6.16
5,CTATGTAGGTTAAGGGGGTCACTCAGTTTGAAAG,7.88
6,TCGAGTAGGTTAAGGGGGCATTCAGGGATGAAGA,4.69
7,TCGAGTTGGTTACGGGGGCATTCAGGGATGAAGA,3.75
8,TCGAGTAGTTTACGGGGGCATTCAGGGATGAAGA,3.22
9,TCGAGTAGGTTACGGGGGCATGCAGGGATGAAGA,5.87
10,CCGAGTAGGGTACGAGGGGGCATTCAGTGCGAAT,3.56
11,CCGAGTAGGTTACGAGGGGGAATTCAGTGCGAAT,4.06
12,CCGAGTAGGTTACAAGGGGGCATTCAGTGCGAAT,4.29
13,CTATGTAGGTTAAGGGGATCATTCAGTTTGAAAG,6.92
14,TCGAGTAGGTTACGGGCGCATTCAGGGATGAAGA,2.9
15,TCGAGTAGGTTACGGGGGCATTTAGGGATGAAGA,5.8
16,CTATGTAGGTTTAGGGGGTCATTCAGTTTGAAAG,4.95
17,TCGAGTAGGTTACGGGGGCATTCCGGGATGAAGA,5.8
18,TCGAGTAGGTTACCGGGGCATTCAGGGATGAAGA,4.46
19,TCGAGTAGGTGACGGGGGCATTCAGGGATGAAGA,6.13
20,CCGAGTAGGTTACGAGGTGGCATTCAGTGCGAAT,3.92

row,Sequence,PBM binding z-score
1,CTATGTAGGGTAAGGGGGTCATTCAGTTTGAAAG,7.72
2,CTATGTAGGTTCAGGGGGTCATTCAGTTTGAAAG,4.65
3,CCGAGTAGTTTACGAGGGGGCATTCAGTGCGAAT,0.828
4,CCGAGTAGGTTACGAGGGTGCATTCAGTGCGAAT,3.87
5,TCGAGTAGGTTACGGGGGCATTCAAGGATGAAGA,6
6,CTATGTACGTTAAGGGGGTCATTCAGTTTGAAAG,5.2
7,TCGAGTAGGTTACGGGGGCTTTCAGGGATGAAGA,4.61
8,CCGAGTAGGTTACGAGGGGGCATTCTGTGCGAAT,4.3
9,TCGCGTAGGTTACGGGGGCATTCAGGGATGAAGA,4.58
10,TCGAGTAGGTTACGGGGGCATTCATGGATGAAGA,5.88
11,CTATGTAGGTTAAGGGGGTCATTCACTTTGAAAG,7.41
12,CCGAGTATGTTACGAGGGGGCATTCAGTGCGAAT,1.95
13,CTATGTAGGTTAAGGGCGTCATTCAGTTTGAAAG,6.94
14,CCGAGTAGGTTACGAGGGGGCAGTCAGTGCGAAT,4.53
15,CTATGTCGGTTAAGGGGGTCATTCAGTTTGAAAG,5.96
16,TCGAGTAGGTTAGGGGGGCATTCAGGGATGAAGA,5.24
17,CTTTGTAGGTTAAGGGGGTCATTCAGTTTGAAAG,7.18
18,TCGAGTAGGTTACGAGGGCATTCAGGGATGAAGA,4.89
19,TCGAGTAGGTTACGGAGGCATTCAGGGATGAAGA,3.05
